According to PubChem BioAssay AID504582 (Broad Institute, 2011):
About 2,300 (0.68%) of roughly 340,000 compounds were called active. The list comes from a sample in which actives are over-represented; it also holds similar structures and randomly drawn compounds. Unmarked numbers belong to inactive results. No stated cut-off is given here; in the data, active means growth rescue above about 28% (passing the limit was not always enough); inconclusive means no clear call, values can overlap the other calls.

Experiment: rescue of yeast from PfHsp40 toxicity, primary screen, S. cerevisiae, ATP luminescence (AID 504582);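 further: yeast W303a lacking pdr1 and pdr3 grown in galactose medium; growth measured after three days at 30 °C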
Conditions: S. cerevisiae expressing PfHsp40, growth rescue, at 12.5 µM, hits give high values

Row | SMILES | growth rescue
1 | COc1cc(C)c(C)cc1S(=O)(=O)N1CCCc2ccccc21 | -0.881%
2 | CCC(C(=O)OC)n1cnc2scc(-c3ccc(C)cc3)c2c1=O (centres undefined) | 49.2% (active)
3 | COc1ccc2c(c1)CCc1c(C(=O)N3CCCC3)noc1-2 | 0.772%
4 | Oc1ccc2ccccc2c1N=Nc1nccs1 | 118% (active)
5 | CC(=O)c1c(C)[nH]c(C(=O)NCc2ccc(C)cc2)c1C | -0.188%
6 | CC1(C)C2CCC1(C)C(OC(=O)c1ccc(O)cc1)C2 (centres undefined) | 518% (active)
7 | CC(=O)Oc1ccc(C)cc1N1C(=O)c2ccc(C(=O)O)cc2C1=O | 103% (active)
8 | Cc1c(C(=O)NCCN2C(=O)S/C(=C\c3cccs3)C2=O)cccc1[N+](=O)[O-] | 0.66%
9 | Cc1nc2ccccn2c1C(=O)NN=C1CCN(C)CC1 | -0.557%
10 | O=C(CN1C(=O)C2C3C=CC(C3)C2C1=O)Nc1nc(-c2ccccn2)cs1 (centres undefined) | -0.446%
11 | COc1cccc(CNC(=O)CCC2CCCN(C(=O)c3cc(C)[nH]n3)C2)c1 (centres undefined) | 1.27%
12 | S=c1[nH]nc(-c2ccco2)n1/N=C/c1ccc(Br)s1 | 152% (active)
13 | O=C(NCC1COc2ccccc2O1)C1(c2ccccc2)CCCC1 (centres undefined) | 2.05%
14 | CCOC(=O)CSc1nnc(CNC(=O)c2cccs2)n1-c1ccccc1 | -0.612%
15 | CCn1cnc2scc(-c3ccc(C)c(C)c3)c2c1=O | 1.65%
16 | O=C(NC(=S)Nc1cccc(-c2ccc(CO)o2)c1)c1cccs1 | 5.49%
17 | COc1cc(C(=O)NC2CCN(C)CC2)ccc1Nc1ncc2c(n1)N(C1CCC(O)CC1)CCC(=O)N2C (centres undefined) | 44.4% (active)
18 | CC[C@]1(O)C[C@@H]2CN(CCc3c([nH]c4ccccc34)[C@@](C(=O)OC)(c3cc4c(cc3OC)N(C)[C@H]3[C@@](O)(C(=O)OC)[C@H](OC(C)=O)[C@]5(CC)C=CCN6CC[C@]43[C@@H]65)C2)C1 | -2.2%
19 | O=C(Cc1ccc(Br)cc1)NCCc1ccccc1 | 1.3%
20 | COc1ccc(/C=C(\C#N)c2c[nH]c3ccccc23)cc1 | 509% (active)
21 | Cc1ccc(N2C(=O)C3N=NN(CC(=O)N4N=C(c5cccc6ccccc56)CC4c4ccccc4)C3C2=O)cc1 (centres undefined) | -1.11%
22 | CC(C)(C)NC(=O)c1ccc(Cn2cc(C(F)(F)F)ccc2=O)cc1 | -0.625%
23 | CCCc1nc2scc(-c3ccc(C)cc3)c2c(=O)n1N | 0.943%
24 | O=C1CC(=O)Nc2cc(S(=O)(=O)N3CCN(c4cccc(C(F)(F)F)c4)CC3)ccc2N1 | -1.27%

Row | SMILES | growth rescue
25 | COCCN1C(=O)C(=O)/C(=C(/O)c2ccc(S(=O)(=O)N3CCOCC3)cc2)C1c1ccc(O)c(OC)c1 (centres undefined) | -0.794%
26 | Cc1cc(C(=O)NCCc2ccc(Cl)cc2)c(C)o1 | 52.1% (active)
27 | COCCN(C(=O)c1ccccc1F)c1c(N)n(Cc2ccccc2)c(=O)[nH]c1=O | -0.643%
28 | CCN(CC)S(=O)(=O)c1ccc(CNC(=O)CN2C(=O)NC3(CCc4ccccc43)C2=O)cc1 (centres undefined) | 0.805%
29 | COc1cc(/C=N/O)cc(Br)c1OS(=O)(=O)c1ccc(C)cc1 | -0.295%
30 | O=C(CSc1ccccn1)N1CCN(S(=O)(=O)c2ccc(Cl)cc2)CC1 | -0.63%
31 | CCc1ccc(NC(=O)NC(C)c2ccc3c(c2)OCO3)cc1 (centres undefined) | 1.14%
32 | O=S(=O)(NC1CCCCC1N1CCCCC1)c1ccc(Cl)cc1 (centres undefined) | 1.55%
33 | O=C(Cn1cnc2c(nnn2-c2ccccc2)c1=O)N1CCC(Cc2ccccc2)CC1 | -0.205%
34 | COc1ccc2sc(-c3ccc(S(C)(=O)=O)cc3)c(C#Cc3cncn3C)c2c1 | -1.56%
35 | COc1cccc(Oc2ccc(N)cc2)c1 | 1.74%
36 | COCc1c(N)c(C)nc(Cl)c1C#N | 51% (active)
37 | COc1ccc(-c2cc(=O)oc3cc(OC(C)C(=O)Nc4ccc(CN5CCOCC5)cc4)ccc23)cc1 (centres undefined) | 0.401%
38 | COc1ccc(NS(=O)(=O)c2ccc(NC(=S)NC(=O)/C=C/c3ccc(C)cc3)cc2)nn1 | -1.55%
39 | CCC1CCCCN1CCNC(=O)c1[nH]c(C)c(C(C)=O)c1C (centres undefined) | -0.34%
40 | COc1ccc(-c2nc3n(c(=O)c2C#N)CCS3)c(OC)c1 | -0.93%
41 | Cc1nn(Cc2ccc(Cl)cc2)c(Cl)c1/C=N/NC(=O)CNc1ccccc1F | -0.219%
42 | Cc1ccc(NC(=O)COc2ccc(/C=N\NC(=O)c3cccnc3)cc2)cc1C | -0.012%
43 | COc1cccc2c(=O)n(CC(=O)N3CCCCCC3)ccc12 | -0.593%
44 | O=C(OCC(=O)c1cccs1)c1ccc([N+](=O)[O-])o1 | -1.26%
45 | CCOc1ccc(NC(=O)C2CCN(C(=O)N3CCOc4ccccc43)CC2)cc1 | 2.49%
46 | O=C1C2N=NN(CC(=O)N3N=C(c4cccc5ccccc45)CC3c3ccccc3)C2C(=O)N1c1ccccc1 (centres undefined) | -1.21%
47 | CCOC(=O)C(C)n1cnc2scc(-c3ccc(C)c(C)c3)c2c1=O (centres undefined) | 4.82%
48 | CCCCn1c(SCC(=O)N2CCOCC2)nc2c1c(=O)n(C)c(=O)n2C | -0.611%

Row | SMILES | growth rescue
49 | CC(=O)c1ccc(NC(=O)c2ccc(-n3cncn3)c([N+](=O)[O-])c2)cc1 | 0.873%
50 | CC(C)(C)CC(C)(C)NCC(O)COCCOc1ccc(Br)cc1 (centres undefined) | 0.077%
51 | COc1ccc(OCC(O)CN(C)C(=O)C(C)Oc2ccccc2)cc1 (centres undefined) | -0.614%
52 | CCCCn1nc(C(=O)Nc2cccc(C(=O)NC3CC3)c2)c2ccccc2c1=O | 1.46%
53 | C/C(Cn1nnc2ccccc21)=N\OC(=O)c1cc(F)c(F)cc1Cl | 0.415%
54 | O=C(N[C@@H](Cc1c[nH]c2ccccc12)C(=O)O)OCC1c2ccccc2-c2ccccc21 | -1.08%
55 | O=C(Nc1ccc2ccccc2c1)/C(=C/c1cccc(Br)c1)NC(=O)c1ccco1 | 1.72%
56 | CN(CCOc1ccc(Br)cc1)CC(=O)Nc1cccc(S(=O)(=O)NC2=NCCC2)c1 | -0.17%
57 | CC(C)(CNC(=O)c1ccc(Cl)c(S(=O)(=O)N2CCc3ccccc3C2)c1)N1CCOCC1 | -1.18%
58 | CCn1c(O)c2ccc(C(=O)N=NC(=O)c3cccnc3)cc2c1O | -1.24%
59 | CCNC(=O)c1cnn(-c2ccccc2)c1-c1ccccc1 | -3.15%
60 | COc1ccc2[nH]c3c(C)c4cc[n+](C)cc4c(C)c3c2c1 | 122% (active)
61 | Nc1cc(N)nc(SCc2ccc(Cl)cc2)n1 | 0.722%
62 | COc1ccccc1C(=O)NCC(=O)OCC(=O)Nc1nnc(-c2ccccc2)o1 | -1.88%
63 | O=C(CSc1ccc(-c2ccccn2)nn1)Nc1ccccc1 | 379% (active)
64 | Cc1ccc(C(NC(=O)N2CCCC2)C(Cl)(Cl)Cl)cc1F (centres undefined) | -0.492%
65 | CC/C(=N\NC(=O)c1ccccc1Cl)c1ccc(Br)s1 | -0.619%
66 | Cc1c(C(=O)N2CCCC2)c(S(=O)(=O)NCC(C)c2ccccc2)c(C)n1C (centres undefined) | -0.332%
67 | CCCCNC(=S)N/N=C1\CCCCc2ccccc21 | 63.9% (active)
68 | CCc1cc(C(=O)c2ccc(OC)cc2)c(NC(=O)CN2CCN(C)CC2)s1 | -1.5%
69 | O=c1ccc2cc(S(=O)(=O)NCCCc3ccccc3)ccc2[nH]1 | 30.5% (active)
70 | O=c1c(/C=N/O)coc2ccc(Cl)cc12 | 412% (active)
71 | Brc1ccc(-c2n(-c3ccccn3)c3ccccc3[n+]2-c2ccccn2)cc1 | 0.665%
72 | CNC(=S)N1CCC(NC(=O)C(Cc2ccc(F)cc2)NC(C)=O)CC1 (centres undefined) | -1.81%

Row | SMILES | growth rescue
73 | Cc1ccc2c(c1)C(c1ccccc1)N(C(=O)c1ccc(F)cc1)CC(=O)N2 (centres undefined) | 0.27%
74 | COc1ccc(N2CCN(C(=O)CNC(=O)c3ccc(C(C)(C)C)cc3)CC2)cc1 | -0.643%
75 | O=C(Nc1ccc(OC(F)(F)F)cc1)c1ccc2c(c1)no[n+]2[O-] | 178% (active)
76 | Cc1cc(Nc2cccc(C)c2C)n2ncnc2n1 | -0.558%
77 | O=C(NCCC1=CCCCC1)c1ccc(Cl)c([N+](=O)[O-])c1 | 34.2% (active)
78 | CC(=O)C(C)n1cnc2scc(-c3ccc(C)cc3)c2c1=O (centres undefined) | 0.285%
79 | CCCC(C(=O)n1nc(C)cc1C)C(NS(=O)(=O)c1ccc(C)cc1)c1ccccc1 (centres undefined) | 5.61%
80 | Cc1c(C(=O)N(C)CCc2cnn(C)c2)oc2c(F)cccc12 | 6.8%
81 | Cc1ccc(S(=O)(=O)N2CCOCC2)cc1NC(=O)COC(=O)c1cnccn1 | 0.734%
82 | CN(C)C(=O)CCC(=O)N1CCCCC1C(=O)Nc1ccc(Oc2ccccc2F)cc1 (centres undefined) | 141% (active)
83 | COc1ccc(C(=O)NC(=S)NC2CCCCC2)cc1 | 0.972%
84 | CSc1sc(C(=O)NC(=O)NCc2cccnc2)c(C)c1-c1ccon1 | -0.426%
85 | COC(=O)/C=C\C(=O)Nc1cccc([N+](=O)[O-])c1 | 233% (active)
86 | O=C(CCc1ccccc1)NNC(=O)COc1ccc(Cl)cc1 | -0.417%
87 | C#CCOCCOCCOCCNc1nc(N2CCN(C(=O)[C@H](C(C)C)n3cc(CCO)nn3)CC2)nc(N2CCN(C(=O)[C@H](C(C)C)n3cc(CCO)nn3)CC2)n1 | -2.28%
88 | COc1ccc(C(CNC(=O)c2ccc(NS(=O)(=O)c3ccc(F)c(C)c3)cc2)N(C)C)cc1 (centres undefined) | -1.73%
89 | CCOc1ccc(S(=O)(=O)n2ccnc2)c2ccccc12 | -0.0665%
90 | O=C(/C=C/c1cccc([N+](=O)[O-])c1)OCC(=O)N1CCOCC1 | -0.951%
91 | Cc1c(NC(=O)C(C)Oc2cccc(Cl)c2)c(=O)n(-c2ccccc2)n1C (centres undefined) | 0.003%
92 | Nc1cccnc1Sc1ccccc1 | -0.346%
93 | CSc1ccc(CNCCN2CCOCC2)cc1 | -0.373%
94 | Cn1c(CCC(=O)OCC(=O)NCc2ccccc2Cl)nc(=O)c2ccccc21 | 1.08%
